Shown are actives, neighbours in structure and some others; about 0.54% of the full set was active somewhere.
Vif-APOBEC3G blk: inhibitors of Vif-APOBEC3G interaction; Potency, µM (titrated, usually from 46.1 µM), inactives show at the highest dose activity, negative = active, hits mostly inhibitors; Q9HC16; 410,000 tested, 0.076% active; HeLa A3G-eYFP + Vif (tagged APOBEC3G with the HIV-1 protein that degrades it), YFP fluorescence, overnight; also: potency is read from the fitted curve at half-maximal effect; % is scaled to controls: 0 for no effect and ±100 for the full control effect; nearly all actives have a fitted effect of over 60% in size
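HeLa cells stably expressing Vif and C-terminally eYFP-tagged A3G, seeded overnight at 37 deg C, then exposed to compound by pintool overnight at 37 deg C. Rise in yellow fluorescence (Ex 488/Em 500-530, Acumen) marks blocked Vif-driven A3G degradation.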
Vif-A3F inh: inhibitors of Vif-A3F interaction; HeLa A3F-eYFP + Vif (tagged APOBEC3F with the HIV-1 protein that degrades it), YFP fluorescence increase; Potency, µM (highest dose often 46.1 µM), for inactives: at the highest dose activity, negative = active; 390,000 tested, 0.2% active; AID 602313; also: potency is read from the fitted curve at half-maximal effect; % of control where 0% means no effect; nearly all actives have a fitted effect of over 65% in size
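HeLa cells stably expressing A3F-eYFP plus Vif, plated and incubated overnight at 37 deg C, then exposed to compounds overnight at 37 deg C. Blocked degradation read as raised yellow fluorescence (Ex 488/Em 500-530).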
A-T KAP1 phos: candidate therapy for ataxia-telangiectasia | F2112 A-T fibroblasts, KAP-1 phosphorylation AlphaLISA; neocarzinostatin DNA damage 30 min before lysis | Potency, µM (series often up to 57.5 µM), for the others: at the highest dose activation, hits mostly activators | 320,000 tested, 0.19% active; also: potency is read from the fitted curve at half-maximal effect; % of control where 0% means no effect; nearly all actives have a fitted effect of over 45% in size
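ATM-like activity read as KAP-1 phosphorylation via AlphaLISA donor/acceptor antibody pairs after lysis and 6 hr at 25C. Cells were ATM-null patient fibroblasts (F2112, hTERT), dosed 60 min, then exposed to the DSB inducer NCS for 30 min.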
TRPML1 blocker: human mucolipin-1 channel inhibition; activity change, negative = inhibition, % (no concentration beside the values); Q9GZU1; 390,000 tested, 0.02% active; TRPML1-inducible cells, Ca2+ dye fluorescence, FDSS; stronger effect = lower value; inhibition of EC80 agonist-evoked calcium signal; in the data active = activity change below about -50%; inconclusive = between about -30% and that limit;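 also: stimulus is agonist 54-4 at its EC80 concentration; % is scaled to controls: 0 for no effect and ±100 for the full control effect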
Target sequence (Q9GZU1 whole entry, looked up): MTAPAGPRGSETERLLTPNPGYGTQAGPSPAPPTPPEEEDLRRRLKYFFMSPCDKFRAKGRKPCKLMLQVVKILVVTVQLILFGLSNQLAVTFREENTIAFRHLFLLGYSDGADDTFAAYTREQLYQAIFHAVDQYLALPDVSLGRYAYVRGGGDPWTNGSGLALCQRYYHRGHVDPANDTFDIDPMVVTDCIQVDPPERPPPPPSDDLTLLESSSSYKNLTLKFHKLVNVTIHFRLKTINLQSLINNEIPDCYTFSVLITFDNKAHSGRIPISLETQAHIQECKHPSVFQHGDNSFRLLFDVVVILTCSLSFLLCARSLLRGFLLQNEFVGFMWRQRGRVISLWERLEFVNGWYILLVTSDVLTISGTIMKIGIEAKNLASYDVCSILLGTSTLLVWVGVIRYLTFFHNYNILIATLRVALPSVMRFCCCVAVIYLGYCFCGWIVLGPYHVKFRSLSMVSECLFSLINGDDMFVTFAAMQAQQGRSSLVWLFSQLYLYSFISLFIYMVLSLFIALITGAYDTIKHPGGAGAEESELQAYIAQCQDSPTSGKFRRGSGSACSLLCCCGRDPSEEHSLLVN
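TRPML1-DL cells, Tet-induced overnight (~16 h, 37 °C) at 1,500 cells/well, were loaded with Ca8 no-wash dye plus quencher for 45-90 min at room temperature. Compounds were pinned during FDSS kinetic reading; agonist 54-4 at EC80 (4 uM final) then added.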
TRPML1 ag: human mucolipin-1 channel agonism | Q9GZU1 | TRPML1-expressing cells, Ca2+ dye fluorescence, FDSS | activation, % (concentration not given with the values) | 410,000 tested, 0.12% active | AID 624414; in the data active = activation above about 50%; inconclusive = mostly about 30% to 49%; also: 0% is about no effect
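Kinetic FDSS Ca2+ read in Tet-induced TRPML1-DL cells (ABD Ca8 dye plus quencher, 45-90 min RT loading): baseline, then compound, then 110 s agonist window; EC80 agonist 54-4 at 4uM final added afterwards for a 110 s antagonist window.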
Starred values were filed as active, the others as inactive; u = inconclusive; x = not tested or not shown; ! = not confirmed by another sample. Unless noted, calls follow the shape of the dose curve; as a rule, active = well fitted curve in the direction sought with a large enough effect; inconclusive = small, poorly fitted or top-dose-only effect, or another doubt; inactive = no such curve, though single readings can be large; an effect the other way counts as inactive or inconclusive.

SMILES	Vif-APOBEC3G blk	Vif-A3F inh	A-T KAP1 phos	TRPML1 blocker	TRPML1 ag
CCOc1ccc(/C=C(\C#N)C(=O)Nc2cccnc2)cc1	0%	-1%	0%	-14	1
N#Cc1c(C(F)(F)F)cc(-c2ccc(F)cc2)nc1SCC(=O)Nc1ccccc1	7%	10%	x	16	2
CCOc1ccc2noc3c2c1C(=O)c1ccccc1-3	-5%	-4%	-8%	-1	2
CCCNC(=O)Cn1c(=O)/c(=C\c2ccc(-c3ccc([N+](=O)[O-])cc3)o2)s/c1=C\C(=O)C(C)(C)C	2%	-394%	3%	-13	127*
COc1cc(/C=C2\CC(C(C)(C)C)C/C(=C\c3cc(OC)c(OC)c(OC)c3)C2=O)cc(OC)c1OC (configuration not stated)	8.9µM*	u	7%	23	2
CN1/C(=C\C=C(C#N)C#N)C(C)(C)c2ccccc21	-2%	11µM*	1%	9	9
CC(C)(C)n1nnnc1C(c1ccccc1)N1CCN(c2ccc(F)cc2)CC1 (configuration not stated)	x	x	x	x	2
COc1ccc(OC)c2sc(NC(=O)CCS(=O)(=O)c3ccccc3)nc12	11µM*	3%	x	0	0
CN(C)CCNC(=O)c1ccc2c(c1)NC(=O)C(CS(=O)(=O)Cc1cccc(Br)c1)N2 (configuration not stated)	6%	-8%	x	-13	1
Cc1cc2nc3n(c2cc1C)CC1CC(C(=O)NCC2CC2)N(C)C31 (configuration not stated)	-2%	0%	28µM*	-1	-1
CCCCn1c(N)c(N(Cc2ccccc2OC)C(=O)c2ccc([N+](=O)[O-])s2)c(=O)[nH]c1=O	u	13µM*	3%	-4	1
Cc1cc(NS(=O)(=O)c2ccc(NC(=O)COc3ccc(Cl)cc3)cc2)nc(C)n1	-2%	4%	x	-19	0
CCN(C(=O)c1cn(-c2ccc(OC)cc2)c(=O)c2ccccc12)c1cccc(Cl)c1	17%	7%	x	15	0
O=C1/C(=C/c2ccc(O)cc2)SC(=S)N1CC1CCCO1 (configuration not stated)	-1%	22µM*	-8%	0	17
CC(=O)c1ccc(NS(=O)(=O)c2ccc3[nH]c(=O)[nH]c3c2)cc1	1%	4%	x	11	1
COc1cc2c(cc1OC)C(COc1ccc3c(C)cc(=O)oc3c1)N(C(=O)Cc1ccccc1)CC2 (configuration not stated)	2%	u	x	-7	-1
C[C@H]1CN([C@@H](C)CO)C(=O)CCCn2nncc2CO[C@@H]1CN(C)C(=O)c1ccncc1	-5%	3%	x	-5	19
Cn1c2c(c3cnc4cc(Cl)ccc4c31)CN(Cc1ccc(Cl)cc1)CC2	-1%	x	x	x	0
CCN(CC)CCN(CC)c1ccc(/C=C/c2ccnc3ccccc23)cc1	-12%	x	x	x	4
CC(=O)Oc1ccc(N2C(=O)CCC2=O)cc1	2%	-9%	4%	4	-1
COc1ccccc1C1CN(c2ccccc2)N=C1c1cccs1 (configuration not stated)	-1%	-7%	27%	-5	2
Cc1ccc(S(=O)(=O)Nc2ccccc2N2CCCCC2)cc1	7%	-9%	26%	-3	76*
CCCCCCCCN1[C@@H](CC(C)=O)c2ccc(/C=C/C(C)=O)cc2S1(=O)=O	u	x	x	x	0
CCCN1CNc2c(c(=O)[nH]c(=S)n2CCc2cccc(C)c2C)C1	x	x	x	x	-1
COc1ccc(N=Cc2c(O)n(-c3ccc(OC)cc3)c(=O)c3ccccc23)cc1	-1%	11µM*	-2%	-18	-1
SMILES	Vif-APOBEC3G blk	Vif-A3F inh	A-T KAP1 phos	TRPML1 blocker	TRPML1 ag
O=C(NCC1CCCO1)c1nn2c(C(F)(F)F)cc(-c3ccco3)nc2c1Cl (configuration not stated)	2%	3%	x	-5	0
O=C(N=c1ccn(-c2nc3ccccc3nc2NS(=O)(=O)c2ccc(Cl)cc2)cc1)c1cccs1	-14%	7.9µM*	1%	x	x
CCOC(=O)C(/C=C(\C#N)C(=O)OCC)=C(/N)N1CCN(c2ccc(Cl)cc2)CC1	-1%	0%	-3%	-10	69*
CN1CCN(c2cc(N3CCN(C(=O)c4ccco4)CC3)c3c4c(onc24)-c2ccccc2C3=O)CC1	6%	2%	-9%	-11	0
Cc1cc(N2CCCC2)c(F)cc1/C=C\[N+](=O)[O-]	u	u	9%	-3	52*
O=C(CCc1ccc(O)cc1)c1c(O)cc(O)cc1O	-17%	-6%	28µM*	-13	3
C=Cc1ccc(Cn2c(C(=O)O)c(CNCc3ccccc3)c3ccc(C)cc32)cc1	-8%	5%	x	17	2
O=CNc1ccc2c3c(cccc13)-c1ccccc1-2	13µM*	u	x	6	0
CCN1/C(=C/c2cc[n+](C)cc2)C=Cc2cc(C)ccc21	u	13µM*	-14%	-2	0
CCn1cc(/C=C/c2cc[n+](C)cc2)c2ccccc21	2.5µM*	-521%	3.2µM*	-23	13
CCN(CC)Cc1c(O)ccc2cc(-c3nc4ccccc4n3C)c(=O)oc12	0%	2%	22µM*	-8	15
C/C(CCc1ccc2c(c1)OCO2)=N\NC(=S)NC(C)C	1%	13µM*	-3%	6	1
O=C1CC(c2cc(F)cc(F)c2)c2cc3c(cc2N1)OCO3 (configuration not stated)	-3%	4%	x	3	-1
CCOC(=O)/C(=C\c1ccc([N+](=O)[O-])o1)NC(=O)c1ccccc1	u	-16%	7%	1	1
O=c1oc2ccccc2cc1-c1nc2c(s1)CCc1ccccc1-2	-3%	-18%	26%	-20	7
CCOC(=O)CN1C(=O)S/C(=C/c2ccc(N3CCCCC3)o2)C1=O	6%	32µM*	-6%	-9	13
CC(=O)Nc1ccc(Nc2nc3ccccc3nc2NS(=O)(=O)c2ccccc2)cc1	-27%	-13%	-2%	-14	0
CCC(C)Sc1cccc(-c2nc3ccc(Cl)cn3c2NCc2ccccc2)c1 (configuration not stated)	-1%	-5%	20µM*	70	0
CCCCc1nn2c(=O)cc(COC(=O)c3ccc(NC(=O)C(CC)CC)cc3)nc2s1	2%	-2%	x	33	1
COC(=O)C1C2CC3c4[nH]c5cc(OC)ccc5c4CCN3CC2CC(OC2CCCCO2)C1OC (configuration not stated)	-9%	11µM*	x	-1	1
CN1C(=O)N(C)c2ccc(Br)c3cccc1c23	-2%	0%	-3%	7	2
